# A selection: hits, their analogues and other compounds. The true share with any hit is near 3.9%.
# ALR H2O2 inh: blocks human ALR sulfhydryl oxidase activity | P55789 | purified ALR, DTT oxidation, H2O2 HRP-luminol luminescence | inhibition, % (test concentration not listed) | hit rate 3.8% among 290,000 | AID 485317;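 active = mean replicate inhibition above about 79%, with every replicate also reaching it, limit read from the data; inconclusive = only one of the two criteria met; inactive = mean below limit and not every replicate reaching it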
# UBC9 SUMO inh: blocks human SUMOylation mediated by UBC9; P63279; hit rate 0.36% among 290,000; inhibition, % at 35 µM; HTRF SUMOylation assay, SAE1/SAE2 + UBC9, in vitro; in the data active = inhibition above about 50%, passing the limit was not always enough; inconclusive = no clear call, values can overlap the other calls
# Target sequence (P63279 whole entry, looked up): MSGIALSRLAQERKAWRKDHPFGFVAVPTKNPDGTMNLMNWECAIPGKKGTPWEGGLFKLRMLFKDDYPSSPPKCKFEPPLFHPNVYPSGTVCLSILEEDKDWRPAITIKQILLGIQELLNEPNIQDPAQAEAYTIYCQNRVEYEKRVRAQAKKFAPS
# H9c2 protect: modulators protecting cardiomyocytes from myocardial damage; H9c2 cardiomyocytes, H2O2 injury protection, ATPLite, 2 h; protection from H2O2 cell death, % at 20 µM; hit rate 0.63% among 360,000;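 active = compounds giving at least 50% protection of heart cells from peroxide-induced death in the single-dose screen, raw or plate-pattern-corrected value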;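 note: 0% = DMSO wells with peroxide and 100% = DMSO wells without peroxide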
# NTR1 ag: NTR1 (human) agonism; P30989; NTR1-U2OS beta-arrestin-GFP spot imaging, agonist mode; activation, % at 20 µM; hit rate 0.17% among 330,000;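 active = activation at or above 40% of the spot to cytoplasm intensity ratio, with at least 20 cells analyzed; inconclusive = wells under 20 cells, flagged as cytotoxic or low count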;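 note: 0% = DMSO without peptide and 100% = 100 nM NTR1 peptide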
# Target sequence (P30989 whole entry, looked up): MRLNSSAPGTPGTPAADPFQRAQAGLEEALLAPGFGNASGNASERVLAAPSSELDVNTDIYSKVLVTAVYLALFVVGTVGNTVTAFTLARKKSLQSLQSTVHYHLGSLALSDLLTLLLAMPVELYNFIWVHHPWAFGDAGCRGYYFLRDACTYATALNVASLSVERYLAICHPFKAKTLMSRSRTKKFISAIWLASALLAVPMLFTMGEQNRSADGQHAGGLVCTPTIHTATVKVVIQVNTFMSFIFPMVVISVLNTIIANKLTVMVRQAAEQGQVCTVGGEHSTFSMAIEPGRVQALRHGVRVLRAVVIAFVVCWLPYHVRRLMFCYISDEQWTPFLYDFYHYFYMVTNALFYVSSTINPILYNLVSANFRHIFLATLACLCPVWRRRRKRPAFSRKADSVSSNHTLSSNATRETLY
# * = called active by the depositor; ? = inconclusive; nt = not tested or not shown.
SMILES,ALR H2O2 inh,UBC9 SUMO inh,H9c2 protect,NTR1 ag
N#Cc1c2ccc(OCC(=O)NCc3ccco3)cc2n2ccccc12,nt,46,9,0
Cc1nc2cc(Cc3ccccc3)ccc2o1,nt,nt,-7,nt
Cc1ccn2c(NC3CCCC3)c(-c3cccs3)nc2c1,64,29,1,1
COc1ccc(C(=O)NCC(c2cccnc2)N2CCN(c3ccccc3)CC2)cc1OC (configuration not stated),98*,-13,14,-2
Cc1c(OCC(=O)NCCN2CCOCC2)ccc2c1oc(=O)c1ccccc12,-2,20,61*,3
Cc1noc(C)c1-c1nnc(-c2ccc(OC(F)(F)F)cc2)o1,7,0,-3,0
COc1ccccc1-c1cc(C(F)(F)F)nc(N2CCCC2)n1,5,-30,-13,1
CN/N=C/c1ccc(C#N)cc1,99*,9,2,0
COc1ccc(N2CCN(CCCNC(=O)C3CCCN(S(=O)(=O)c4cnc[nH]4)C3)CC2)cc1 (configuration not stated),87*,11,1,-1
CC(C)COC(=O)N1CCCCC1c1cc(C(=O)NCc2cccnc2)no1 (configuration not stated),nt,nt,4,nt
Cc1ccc2nc(SCC(=O)Nc3ccc4c(c3)OCCO4)nc(=O)n2c1,98*,nt,10,-1
O=C(CNC(=O)c1ccc(Br)cc1)NCC(=O)OCC(=O)c1ccc([N+](=O)[O-])cc1,-17,-6,0,0
O=C(/C=C/c1ccco1)Nc1nc(-c2ccccn2)cs1,nt,28,50*,2
Cc1cccc(OCc2n[nH]c(=S)n2-c2ccccc2)c1,77*,10,-2,2
Cc1ccc(CNC(=O)CS(=O)Cc2nc(-c3cccs3)oc2C)cc1 (configuration not stated),99*,25,11,-1
COc1cc(-c2cc(N)n(S(=O)(=O)c3ccccc3)n2)cc(OC)c1OC,58,-17,-6,-2
CCCn1c(N2CCN(C(=O)Nc3ccccc3)CC2)nc2ccccc21,1,-5,9,-1
CC(=O)C1=CCC(c2ccc(Cl)cc2)N(S(=O)(=O)c2ccccc2C)C1 (configuration not stated),nt,nt,-1,nt
COc1ccc(-c2ccc(CN3C(C(C)C)C(=O)N(Cc4cn(CCC5OCCCO5)nn4)CCS3(=O)=O)cc2)cn1 (configuration not stated),nt,nt,-15,nt
C=CC[n+]1ccn(-c2nc3ccccc3nc2[N-]S(=O)(=O)c2cccs2)c1,95*,13,0,0
COc1ccc(C(=O)NC(=S)Nc2ccc(N3CCCC3)cc2)cc1,-7,5,-8,6
Cc1ccc(/C=N/Nc2cccc3cccnc23)c(O)c1,-1,-34,-18,15
COc1cc(/C=C(/C#N)c2nc3ccccc3[nH]2)ccc1OCC(=O)Nc1ccccc1C,-3,?,15,13
O=C(NC1CCCCC1)C(c1ccc(F)cc1)N(C(=O)c1csnn1)C1CCCC1 (configuration not stated),-6,12,6,1
Cc1c(Cl)cccc1NC(=O)CCN1CCC(C(N)=O)CC1,-5,4,2,1
SMILES,ALR H2O2 inh,UBC9 SUMO inh,H9c2 protect,NTR1 ag
CCN1CCN(Cc2oc(CO)cc(=O)c2O)CC1,-4,22,0,-1
COc1ccc(-c2nc(CN3CCCC(C(=O)NC4CCCC4)C3)c(C)o2)cc1 (configuration not stated),-15,18,2,1
Cc1ccc(C(=O)c2c(C)oc3c2C(=O)C(=O)c2ccccc2-3)cc1,3,92*,-20,13
CCCNC(=O)c1ccc2c(=O)c(O)c(-c3ccc(C)cc3)[nH]c2c1,-13,42,54*,-1
CC(C)c1ccc(NC2CCCN(C(=O)c3cnc4ccccn4c3=O)C2)cc1 (configuration not stated),95*,4,4,1
COc1cccc(C(c2nnnn2Cc2ccccc2)N2CCN(C3CCCC3)CC2)c1OC (configuration not stated),nt,42,95*,0
O=C1CCCN1CCCNS(=O)(=O)c1cccs1,3,nt,2,0
COC(CN(C(=O)CCl)C(C(=O)NC1CCCCC1)c1ccc(C)cc1)OC (configuration not stated),97*,0,-12,nt
Cc1cc(C(=O)N/N=C2\CCCC(=O)C2)c2ccccc2n1,31,2,14,0
CN(C)C(CNc1ncnc2ccccc12)c1c(F)cccc1Cl (configuration not stated),2,2,0,-1
N#C/C(=C\c1ccc(OCc2ccc(C(=O)O)cc2)cc1)C(=O)NCc1ccccc1,30,15,-4,2
O=C(O)c1cccc(S(=O)(=O)Nc2ccc(O)c(Sc3nc4ccccc4s3)c2)c1,99*,11,1,0
COc1cccc(-c2nn3c(-c4ccccn4)nnc3s2)c1,-3,-8,57*,0
CCOc1ccc(N(C)c2ccc(/C=C3/SC(=S)NC3=O)cc2)cc1,-2,23,-10,-2
Cc1ccc(-c2nc3ncccn3c2NC2CCCC2)o1,99*,8,6,0
O=C(O)c1c(C(=O)N2N=C3/C(=C/c4ccccc4)CCCC3C2c2ccccc2)cccc1[N+](=O)[O-] (configuration not stated),-1,16,-1,-1
CCN(CC(=O)Nc1ccc(NC(C)=O)cc1)C(=O)c1cc(-c2ccccc2Cl)nc2ccccc12,nt,nt,25,nt
Cc1cc(C(F)(F)F)nn1CC(=O)NCc1ccccc1,-23,4,18,1
Cn1sc(NC(=O)c2ccc(Cl)cc2)nc1=O,97*,-5,-14,0
O=c1[nH]n(-c2cccc3cccnc23)c(=O)c2ccccc12,-8,-2,0,2
CC(C)(C)c1ccc(OCC(=O)N/N=C/c2cc(Br)ccc2OC(=O)c2ccco2)cc1,-4,17,44,4
COc1cc(NS(=O)(=O)c2ccc(Nc3nc(-c4ccccc4)cs3)cc2)nc(OC)n1,96*,-9,-8,nt
Cc1ccc(OCC(=O)NNC(=O)c2ccco2)c(C)c1,-2,-3,-2,-1
CC[C@@H](C)[C@H](NC(=O)Cc1c(C)c2cc3c(C)coc3c(C)c2oc1=O)C(=O)O,98*,26,0,-1
COCCCNc1nc2ccccc2nc1NS(=O)(=O)c1ccc(OC)cc1,-3,18,4,0
SMILES,ALR H2O2 inh,UBC9 SUMO inh,H9c2 protect,NTR1 ag
Cc1ccc(-c2nc(CSc3nc4ccccc4c(=O)n3C)cs2)cc1,98*,-1,-16,2
CCn1c(C)c(C)c2cc(C(=O)NC3CCCCCC3)ccc21,?,7,-3,3
O=c1c(O[C@@H]2O[C@H](CO)[C@@H](O)[C@H](O)[C@H]2O)c(-c2ccc(O)cc2)oc2cc(O)cc(O)c12,94*,nt,1,1
CC[n+]1c(/C=C(\C)Nc2ccccc2)sc2ccccc21,89*,-8,-7,nt
O=c1c(Br)c(N2CCOCC2)cnn1-c1ccccc1,6,-5,3,1
CC(C)C1Nc2ccc(C(=O)N3CCN(c4ccccn4)CC3)cc2NC1=O (configuration not stated),9,1,51*,0
CCOc1cc2c(C#N)c(N3CCOCC3)nc(N)c2c(N)n1,43,97*,22,0
CCOC(=O)C1CCN(S(=O)(=O)c2csc(C(N)=O)c2)CC1,0,-6,-8,-1
CC(=O)n1cc(N(C(=O)CCl)c2ccc([N+](=O)[O-])cc2)c2ccccc21,40,9,-4,9
Cc1ccc(CNC(=O)C2(NC(=O)Nc3ccc(C)cc3)CCCCC2)cc1,-6,24,8,1

# Source: PubChem BioAssay
